Drawing on PubChem BioAssay (NCATS), this text covers Potency for 39 compounds.

Inconclusive results are not listed. A call without a number means that no potency is given here. Calls of active or inactive are those of the source. Calls follow the shape of the dose curve; as a rule, active = well fitted inhibition curve with a large enough effect; inconclusive = small, poorly fitted or top-dose-only effect; inactive = flat fitted curve, though single readings scatter.
Potency is read from the fitted curve at half-maximal effect.

In one assay the test system is CP315. Put plainly: qHTS profiling for inhibitors of Plasmodium falciparum proliferation (AID 504749). Also: nearly all actives have a fitted effect of over 60% in size. Conditions: P. falciparum in erythrocytes, SYBR Green DNA, 72 h; series mostly up to 28.7 µM. The essentials: (§1)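 Each compound contacts P. falciparum-infected red blood cells for 72 h at 37 C; lysis buffer (Tris, EDTA, saponin, Triton X, SYBR Green I) is added and fluorescence measured next morning; values normalized to controls.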
In general terms: In qHTS, concentration-response curves come from the screen itself.
For `CC(C)C(=O)Nc1ccc([N+](=O)[O-])c(C(F)(F)F)c1`, the Potency entry was “inactive”.

For the compound `NC(=O)NO`, the Potency result was “inactive”.

Consider `CCOC(=O)C(C)(C)Oc1ccc(Cl)cc1`, for which the Potency entry is “inactive”.

On to `CC(CCc1ccc(O)cc1)NCCc1ccc(O)c(O)c1` (stereo not drawn), for which the Potency result was “inactive”.

For the compound `Cc1cn([C@H]2C[C@H](N=[N+]=[N-])[C@@H](CO)O2)c(=O)[nH]c1=O`, the Potency result was “inactive”.

As for `Cc1cc(C(C)(C)C)c(O)c(C)c1CC1=NCCN1`, the Potency result is “inactive”.

In the case of `NS(=O)(=O)c1cc2c(cc1Cl)NCNS2(=O)=O`, the Potency result is “inactive”.

Consider `CCOC(=O)c1ncn2c1CN(C)C(=O)c1cc(F)ccc1-2`, for which the Potency entry is “inactive”.

`COC(=O)Nc1nc2ccc(C(=O)c3cccs3)cc2[nH]1`: the Potency entry is “inactive”.

`Clc1ccc2nsnc2c1NC1=NCCN1`: the Potency entry is “inactive”.

In the case of `Cn1c(=O)c2c(ncn2C)n(C)c1=O`, the Potency result was “inactive”.

Take `CC(C)Cc1ccc(C(C)C(=O)O)cc1` (stereo not drawn): the Potency result is “inactive”.

As to `Cn1cnc2c1c(=O)[nH]c(=O)n2C`, the Potency entry is “inactive”.

As to `Cn1c(=O)c2[nH]cnc2n(C)c1=O`, the Potency entry was “inactive”.

As to `NCCCCCC(=O)O`, the Potency entry was “inactive”.

As to `CC(C)(Oc1ccc(C2CC2(Cl)Cl)cc1)C(=O)O` (stereo not drawn), the Potency result is “inactive”.

Consider `CN1C(C(=O)Nc2ccccn2)=C(O)c2ccccc2S1(=O)=O`, for which the Potency result is “inactive”.

With `N[C@@H](Cc1c[nH]c2ccc(O)cc12)C(=O)O`, the Potency entry was “inactive”.

For the compound `COc1cc2c(c(OC)c1OC)-c1ccc(OC)c(=O)cc1[C@@H](NC(C)=O)CC2`, the Potency entry is “inactive”.

On to `Cc1cc(C(C)(C)C)cc(C)c1CC1=NCCN1`, for which the Potency entry is “inactive”.

For `Cc1cnc(C(=O)NCCc2ccc(S(=O)(=O)NC(=O)NC3CCCCC3)cc2)cn1`, the Potency result is “inactive”.

With `CN1CCN2c3ccccc3Cc3ccccc3C2C1` (stereo not drawn), the Potency result is “inactive”.

Consider `Nc1nnc(-c2cccc(Cl)c2Cl)c(N)n1`, for which the Potency entry is “inactive”.

On to `CC[N+](CC)(CC)CCOc1cccc(OCC[N+](CC)(CC)CC)c1OCC[N+](CC)(CC)CC`, for which the Potency entry was “inactive”.

In the case of `Cc1ccc(C(=O)Nc2ccc(S(=O)(=O)O)c3cc(S(=O)(=O)O)cc(S(=O)(=O)O)c23)cc1NC(=O)c1cccc(NC(=O)Nc2cccc(C(=O)Nc3cc(C(=O)Nc4ccc(S(=O)(=O)O)c5cc(S(=O)(=O)O)cc(S(=O)(=O)O)c45)ccc3C)c2)c1`, the Potency result was “inactive”.

Take `CS(=O)(=O)Nc1ccc([N+](=O)[O-])cc1Oc1ccccc1`: the Potency result is “inactive”.

On to `CC(=O)OCC(CCn1cnc2cnc(N)nc21)COC(C)=O`, for which the Potency result is “inactive”.

`C[C@](N)(Cc1ccc(O)c(O)c1)C(=O)O`: the Potency entry was “inactive”.

As for `COc1ccccc1OCC(O)CN1CCN(CC(=O)Nc2c(C)cccc2C)CC1` (stereo not drawn), the Potency result is “inactive”.

In the case of `Cc1cn([C@H]2C=C[C@@H](CO)O2)c(=O)[nH]c1=O`, the Potency entry is “inactive”.

Take `Clc1ccccc1C(c1ccccc1)(c1ccccc1)n1ccnc1`: the Potency is 2.03 µM (active).

Turning to `CC(C)(C)C(=O)Oc1ccc(S(=O)(=O)Nc2ccccc2C(=O)NCC(=O)O)cc1`, the Potency entry is “inactive”.

Consider `NC(=O)OCC(COC(N)=O)c1ccccc1`, for which the Potency result is “inactive”.

Consider `COc1ccccc1N1CCN(CC(O)COc2cccc3ccccc23)CC1` (stereo not drawn), for which the Potency result is “inactive”.

In the case of `O=c1c(-c2ccc(O)cc2)coc2cc(O)cc(O)c12`, the Potency result is “inactive”.

`CCCNCC(O)COc1ccccc1C(=O)CCc1ccccc1` (stereo not drawn): the Potency was 4.78 µM (active).

Take `NCCc1cnc[nH]1`: the Potency entry is “inactive”.

`CN(C)c1nc(N(C)C)nc(N(C)C)n1`: the Potency entry was “inactive”.

`CC(C)NCC(O)c1ccc(O)c(O)c1` (stereo not drawn): the Potency result is “inactive”.

A further assay concerns CP325. Described as above. Conditions: P. falciparum in erythrocytes, SYBR Green DNA, 72 h; series mostly up to 28.7 µM. In outline:
as §1
Regarding `CC(C)C(=O)Nc1ccc([N+](=O)[O-])c(C(F)(F)F)c1`, the Potency entry is “inactive”.

For `NC(=O)NO`, the Potency entry was “inactive”.

For `CCOC(=O)C(C)(C)Oc1ccc(Cl)cc1`, the Potency result was “inactive”.

With `CC(CCc1ccc(O)cc1)NCCc1ccc(O)c(O)c1` (stereo not drawn), the Potency result was “inactive”.

In the case of `Cc1cn([C@H]2C[C@H](N=[N+]=[N-])[C@@H](CO)O2)c(=O)[nH]c1=O`, the Potency entry was “inactive”.

Consider `Cc1cc(C(C)(C)C)c(O)c(C)c1CC1=NCCN1`, for which the Potency result was “inactive”.

On to `NS(=O)(=O)c1cc2c(cc1Cl)NCNS2(=O)=O`, for which the Potency entry was “inactive”.

For `CCOC(=O)c1ncn2c1CN(C)C(=O)c1cc(F)ccc1-2`, the Potency result was “inactive”.

Consider `COC(=O)Nc1nc2ccc(C(=O)c3cccs3)cc2[nH]1`, for which the Potency entry was “inactive”.

As to `Clc1ccc2nsnc2c1NC1=NCCN1`, the Potency result was “inactive”.

On to `Cn1c(=O)c2c(ncn2C)n(C)c1=O`, for which the Potency entry is “inactive”.

Regarding `CC(C)Cc1ccc(C(C)C(=O)O)cc1` (stereo not drawn), the Potency result is “inactive”.

Consider `Cn1cnc2c1c(=O)[nH]c(=O)n2C`, for which the Potency entry is “inactive”.

With `Cn1c(=O)c2[nH]cnc2n(C)c1=O`, the Potency entry was “inactive”.

Take `NCCCCCC(=O)O`: the Potency result was “inactive”.

Take `CC(C)(Oc1ccc(C2CC2(Cl)Cl)cc1)C(=O)O` (stereo not drawn): the Potency entry was “inactive”.

As for `CN1C(C(=O)Nc2ccccn2)=C(O)c2ccccc2S1(=O)=O`, the Potency entry was “inactive”.

As for `N[C@@H](Cc1c[nH]c2ccc(O)cc12)C(=O)O`, the Potency result was “inactive”.

Take `COc1cc2c(c(OC)c1OC)-c1ccc(OC)c(=O)cc1[C@@H](NC(C)=O)CC2`: the Potency entry is “inactive”.

Turning to `Cc1cc(C(C)(C)C)cc(C)c1CC1=NCCN1`, the Potency entry was “inactive”.

Consider `Cc1cnc(C(=O)NCCc2ccc(S(=O)(=O)NC(=O)NC3CCCCC3)cc2)cn1`, for which the Potency entry was “inactive”.

As to `CN1CCN2c3ccccc3Cc3ccccc3C2C1` (stereo not drawn), the Potency entry was “inactive”.

On to `Nc1nnc(-c2cccc(Cl)c2Cl)c(N)n1`, for which the Potency entry is “inactive”.

With `CC[N+](CC)(CC)CCOc1cccc(OCC[N+](CC)(CC)CC)c1OCC[N+](CC)(CC)CC`, the Potency entry is “inactive”.

On to `Cc1ccc(C(=O)Nc2ccc(S(=O)(=O)O)c3cc(S(=O)(=O)O)cc(S(=O)(=O)O)c23)cc1NC(=O)c1cccc(NC(=O)Nc2cccc(C(=O)Nc3cc(C(=O)Nc4ccc(S(=O)(=O)O)c5cc(S(=O)(=O)O)cc(S(=O)(=O)O)c45)ccc3C)c2)c1`, for which the Potency result was “inactive”.

For `CS(=O)(=O)Nc1ccc([N+](=O)[O-])cc1Oc1ccccc1`, the Potency entry is “inactive”.

For the compound `CC(=O)OCC(CCn1cnc2cnc(N)nc21)COC(C)=O`, the Potency entry is “inactive”.

Take `C[C@](N)(Cc1ccc(O)c(O)c1)C(=O)O`: the Potency result was “inactive”.

As for `COc1ccccc1OCC(O)CN1CCN(CC(=O)Nc2c(C)cccc2C)CC1` (stereo not drawn), the Potency result is “inactive”.

On to `Cc1cn([C@H]2C=C[C@@H](CO)O2)c(=O)[nH]c1=O`, for which the Potency result is “inactive”.

Consider `Clc1ccccc1C(c1ccccc1)(c1ccccc1)n1ccnc1`, for which the Potency was 1.81 µM (active).

For `CC(C)(C)C(=O)Oc1ccc(S(=O)(=O)Nc2ccccc2C(=O)NCC(=O)O)cc1`, the Potency entry is “inactive”.

For the compound `NC(=O)OCC(COC(N)=O)c1ccccc1`, the Potency result was “inactive”.

For the compound `COc1ccccc1N1CCN(CC(O)COc2cccc3ccccc23)CC1` (stereo not drawn), the Potency entry is “inactive”.

As for `O=c1c(-c2ccc(O)cc2)coc2cc(O)cc(O)c12`, the Potency result was “inactive”.

Regarding `CCCNCC(O)COc1ccccc1C(=O)CCc1ccccc1` (stereo not drawn), the Potency is 4.26 µM (active).

With `NCCc1cnc[nH]1`, the Potency entry is “inactive”.

With `CN(C)c1nc(N(C)C)nc(N(C)C)n1`, the Potency result is “inactive”.

Take `CC(C)NCC(O)c1ccc(O)c(O)c1` (stereo not drawn): the Potency entry is “inactive”.
